sEH inh: blocks human soluble epoxide hydrolase activity; 0.34% of 91,000 active; inhibition, % at 2 µM; P34913; recombinant human sEH enzymatic activity assay; in the data active = inhibition above about 80%
Target sequence (P34913 whole entry, looked up): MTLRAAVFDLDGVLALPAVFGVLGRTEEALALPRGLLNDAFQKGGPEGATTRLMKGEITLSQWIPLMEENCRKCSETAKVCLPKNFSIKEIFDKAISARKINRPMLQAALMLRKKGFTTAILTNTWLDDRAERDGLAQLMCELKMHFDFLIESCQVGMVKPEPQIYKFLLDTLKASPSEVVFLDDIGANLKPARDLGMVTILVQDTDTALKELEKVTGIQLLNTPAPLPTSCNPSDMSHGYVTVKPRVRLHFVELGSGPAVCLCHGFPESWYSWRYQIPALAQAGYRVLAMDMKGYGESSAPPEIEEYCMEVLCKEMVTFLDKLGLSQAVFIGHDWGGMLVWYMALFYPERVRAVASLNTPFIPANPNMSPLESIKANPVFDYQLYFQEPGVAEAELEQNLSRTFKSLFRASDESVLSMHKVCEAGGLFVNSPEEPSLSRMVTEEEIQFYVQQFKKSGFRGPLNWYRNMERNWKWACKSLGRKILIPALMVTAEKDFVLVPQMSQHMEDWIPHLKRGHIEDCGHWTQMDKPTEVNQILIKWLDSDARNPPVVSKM
NFkB transloc inh: blocks IL-1B driven NFkB nuclear translocation in HUVEC cells | HUVEC IL-1B NFkB p65 nuclear translocation imaging | inhibition, % at 2 µM | AID 796 | 0.43% of 94,000 active;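 active = inhibition above about 30% together with a positive call from visual inspection of the well image, limit read from the data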;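 note: nuclear over cytoplasmic p65 intensity ratio measured by imaging; 0% = IL-1B stimulated DMSO wells and 100% = unstimulated DMSO wells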
NFkB transloc pot: enhances IL-1B driven NFkB nuclear translocation | AID 819 | activation, % at 2 µM | 0.3% of 94,000 active | HUVEC IL-1B NFkB p65 nuclear translocation imaging;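 active = activation above 40%, about the mean plus 3 SD, also judged a hit on visual image review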;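 note: percent activation is computed from the nuclear over cytoplasmic p65 intensity ratio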
HUVEC tox IL1B: HUVEC cytotoxicity counter-screen, IL-1B stimulated; HUVEC cell count loss, Hoechst imaging; cell count reduction, % at 2 µM; 0.41% of 94,000 active; AID 845;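 active = cell count reduction more than 3 SD above the screen-wide mean, cut at about 70% in these data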;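 note: normalized per plate to untreated control cells as the no-loss baseline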
sEH activator: increases human soluble epoxide hydrolase activity; P34913; purified human sEH enzymatic activity, activator screen; 0.04% of 91,000 active; activation, % at 2 µM; in the data active = activation above about 37%
Cav32 inh: blocks human Cav3.2 T-type calcium channel; O95180; Cav3.2-expressing cells, Fluo-4 calcium fluorescence FDSS; hits give low values; B-score at 10 µM; 4% of 100,000 active; AID 449739;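 active = single-dose well whose peak fluorescence ratio is a statistical outlier from its plate by either plate-standardised score or position-corrected B-score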
* = called active by the depositor; ? = inconclusive; / = no result shown. An excerpt weighted towards active compounds, which were near 4.6% of everything screened.

SMILES | sEH inh | NFkB transloc inh | NFkB transloc pot | HUVEC tox IL1B | sEH activator | Cav32 inh
COc1ccc(CCN(Cc2nc3ccccc3c(=O)[nH]2)C(=O)c2ccco2)cc1OC | 2.4 | 1.4 | -1.4 | 7.3 | -2.0 | 0.481
CCOC(=O)c1cccc(NC(=O)CSc2nnc(CNc3ccc(C)cc3)n2CC)c1 | 5.5 | 10.8 | -10.8 | 7.7 | -5.9 | -4.11*
CCCc1[nH]nc2c1C(C1CCCCC1)C(C#N)=C(N)O2 (centres undefined) | 34.0 | 8.3 | -8.3 | -6.2 | -34.8 | /
O=C(CS(=O)(=O)Cc1ccccc1)Nc1ccccn1 | -3.3 | -11.9 | 11.8 | -29.2 | 7.3 | 0.312
O=C(CSc1nnc(Cc2cccs2)n1-c1ccccc1)Nc1ccc2c(c1)OCCO2 | 13.9 | -22.7 | 22.7 | -10.6 | -13.8 | -4.84*
Oc1c(C=NCc2ccc(F)cc2)[nH]c2ccc(Br)c(Cl)c12 | -0.1 | -7.3 | 7.3 | 6.2 | -2.1 | -3.5
COc1ccccc1NS(=O)(=O)c1cccc(C(=O)OCC(=O)Nc2cc(C)on2)c1 | 7.1 | -4.1 | 4.1 | 6.1 | -8.5 | -4.75*
O/N=C/c1cc(Br)ccc1OCc1ccccc1F | -11.4 | -9.6 | 9.6 | -0.8 | 10.3 | -1.63
CCCCS(=O)(=O)Nc1ccc2ncn(C)c(=O)c2c1 | 28.3 | -2.9 | 2.9 | 72.2* | -26.1 | 0.679
COC(=O)c1ccccc1NC(=O)CSc1nnc(COc2cccc(OC)c2)n1C | 12.9 | -28.3 | 28.3 | 0.6 | -12.9 | -0.716
CN(c1ccc(C(=O)N2CCCCC2)cc1)S(=O)(=O)c1ccccc1 | -4.2 | 3.1 | -3.1 | 8.5 | 7.6 | 0.318
Cc1ccc(NCc2nnc(SCC(=O)Nc3ccccc3)n2CC2CCCO2)c(C)c1 (centres undefined) | 4.3 | -84.9 | ? | 0.0 | -4.2 | -4.48*
O=C(Nc1ccc2c(c1)C(=O)N(CC1CCCO1)C2=O)c1cccc(Br)c1 (centres undefined) | 56.9 | -8.3 | 8.3 | -19.4 | -57.7 | -2.66*
Cc1onc(-c2ccccc2Cl)c1C(=O)N(Cc1nc(-c2ccccc2)no1)C1CCCCC1 | -6.3 | -14.0 | 14.0 | -7.0 | 5.7 | -3.5
CCCCN(C)C(=O)CCCCn1c(=O)[nH]c2cc(OCC)c(OCC)cc2c1=O | -17.7 | 18.9 | -18.9 | -14.8 | 14.9 | 1.32
COc1ccc(S(=O)(=O)N2CCN(c3ccc4nnc(-c5ccccc5)n4n3)CC2)cc1 | -10.0 | -7.3 | 7.3 | 9.9 | 8.9 | 1.85
Cc1noc(C)c1C(=O)OCC(=O)NCCC1=CCCCC1 | 9.7 | -113.5 | 113.5* | -1.7 | -8.2 | -0.141
COc1ccc(-c2ccc(C#N)c(SCC(=O)OCc3ccccc3)n2)cc1OC | -2.2 | -1.7 | 1.7 | 0.6 | -0.6 | -0.435
COc1cccc(CC(NC(C)=O)C(=O)NC2CCN(c3c4c(nc5ncnn35)CCC4)CC2)c1 (centres undefined) | 3.1 | 4.5 | -4.5 | 11.1 | -3.5 | /
CS(=O)(=O)c1nc(-c2cccs2)cc(C(F)(F)F)n1 | 9.1 | 30.6* | -30.6 | 0.0 | -8.8 | 1.12
CCOC(=O)C1=C(C)N=C2SC(C)C(=O)N2C1/C=C/c1ccccc1OC (centres undefined) | 0.1 | -1.9 | 1.9 | -1.1 | -0.1 | -5.19*
Cc1cc(NC(=O)CCC(=O)N(Cc2ccco2)C2(C(=O)NC3CCCCC3)CCN(C)CC2)no1 | 2.6 | 99.4* | -99.4 | 86.7* | -3.8 | 0.95
O=C(CCC(=O)N(CC(=O)NC1CCCC1)Cc1ccc2c(c1)OCO2)Nc1ccccn1 | 7.6 | 1.3 | -1.2 | -30.3 | -8.8 | 0.55
CC(Oc1ccc(Cl)cc1)C(=O)/C=C/N(C)C (centres undefined) | 7.4 | 4.0 | -4.0 | -11.7 | -1.8 | -0.189
COc1ccc(/C=N/OCC(=O)N2CC3(C)CC2CC(C)(C)C3)cc1 (centres undefined) | 11.2 | -1.2 | 1.2 | -16.0 | -8.7 | -0.824
SMILES | sEH inh | NFkB transloc inh | NFkB transloc pot | HUVEC tox IL1B | sEH activator | Cav32 inh
COc1ccc(C=NCCC2(O)CC(C)N(C)CC2C)cc1 (centres undefined) | 3.3 | 39.7* | -39.7 | -6.9 | -3.3 | -0.0142
CCOC(=O)Cc1ccc(NS(=O)(=O)c2ccc(SC)cc2)cc1 | 8.1 | -7.9 | 7.9 | -26.7 | -6.8 | -6.19*
CC(C)CC(=O)NCCCN1CCN(CCCNC(=O)CC(C)C)CC1 | 2.9 | -3.6 | 3.6 | -123.3 | -2.2 | 0.409
O=C1C(c2ccc(F)cc2)N(C2CCCCC2)C(=O)CN1C1CCCC1 (centres undefined) | 5.3 | -128.4 | 128.4* | -8.6 | -5.2 | -0.285
COC(=O)[C@H]1C[C@@H]1[C@H](NC(=O)[C@H]1C[C@@H]1[C@H](NC(=O)OCc1ccccc1)c1ccccc1)c1ccccc1 | / | / | / | / | / | -2.97
COc1ccccc1N1CCN(C(=O)CCNS(=O)(=O)c2ccc(Br)s2)CC1 | -15.8 | 2.9 | -2.9 | -55.2 | 17.7 | -4.65*
O=C(C1CCCN(S(=O)(=O)Cc2ccccc2)C1)N1CCC(Cc2ccccc2)CC1 (centres undefined) | -7.1 | 5.9 | -5.9 | 6.5 | 8.1 | -5.54*
CC1CC(NC(=O)Cc2ccc(Br)cc2)CC(C)(C)C1 (centres undefined) | 67.5 | -9.8 | 9.8 | 19.0 | -66.7 | -7.44*
O=C(CSc1nccn1-c1cccc(Cl)c1)Nc1ccc2c(c1)OCCO2 | 16.4 | 9.8 | -9.8 | -7.3 | -13.4 | -3.68*
COC(=O)CSc1nc(C)cc(Oc2ccccc2)n1 | / | / | / | / | / | 0.395
COc1ccc(CN(C(=O)CSc2nnc(-c3ccc(F)cc3)o2)c2ccc(F)cc2)cc1 | / | / | / | / | / | -6.52*
CC(C)CCNC(=O)c1cnn2c(C(F)(F)F)cc(-c3ccco3)nc12 | -9.9 | -6.8 | 6.8 | -27.5 | 9.3 | -2.18
Cc1ccc(-n2c(Cc3cccn3C)nnc2SCC(=O)NCc2ccc3c(c2)OCO3)cc1 | 8.6 | 14.3 | -14.3 | 0.5 | -8.7 | -5.01*
COc1cccc(NC(=S)N2CCN(C/C=C/c3ccccc3)CC2)c1 | 5.9 | -37.1 | 37.1 | 8.4 | -6.9 | -4.91*
CCCCc1ccc(S(=O)(=O)NCCc2ccncc2)cc1 | -4.7 | -14.2 | 14.2 | -10.6 | 2.9 | -3.64*
CCOC(=O)CC1=C(C(=O)OCC)C(c2cccnc2)C(C#N)=C(N)O1 (centres undefined) | -9.8 | -22.9 | 22.9 | -7.0 | 11.9 | 1.84
COc1ccc(-n2c(Cc3cccn3C)nnc2SCC(=O)N2CCCC2)cc1 | / | / | / | / | / | 0.28
Nn1c(SCc2csc(-c3ccccc3)n2)nnc1-c1cccs1 | 5.0 | -6.9 | 6.9 | -9.2 | -3.6 | 0.0111
O=C(O/N=C1\CCCCC1c1ccc([N+](=O)[O-])cc1[N+](=O)[O-])c1c(F)cccc1F (centres undefined) | -6.5 | 13.3 | -13.3 | -18.2 | 9.0 | -1.28
CCOC(=O)Cc1c(C)nc2c(C#N)c[nH]n2c1=O | 3.1 | -8.5 | 8.5 | -20.6 | -3.0 | 0.327
O=C1COc2ccc(C(=O)CSc3nnc(Cc4cccs4)n3-c3ccccc3)cc2N1 | -2.4 | 1.8 | -1.8 | 13.8 | 3.4 | -5.36*
CCC(C)(C)n1nnnc1CN1CCN(C(c2ccccc2)c2ccccc2)CC1 | 7.9 | 0.3 | -0.3 | 31.9 | -2.5 | -3.42*
O=C(CCCOc1ccccc1)N1CCCc2ccccc21 | -9.3 | 55.1* | -55.1 | 5.3 | 11.4 | -2.31

Source: PubChem BioAssay (several laboratories)
